Compounds without any hit were thinned out: in the full panel of roughly 79,000, 15% have a hit. Rule as the data show it: active = growth inhibition above about 70%; inactive = the rest.
How the values were obtained:
[1] = NCI Yeast Anticancer Drug Screen. Data for the rad50 strain (AID 155);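 also: 0% = growth of vehicle-only cultures of the same strain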; details: S. cerevisiae rad50 strain growth inhibition; at 50.0 µM; hits give high values
Method in brief: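 Compounds were tested on a yeast strain with an engineered DNA damage repair alteration; the reported value is growth inhibition normalised to vehicle treatment.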

[2] = NCI Yeast Anticancer Drug Screen. Data for the mec2-1 strain (AID 157); details: S. cerevisiae mec2-1 strain, at 50.0 µM, hits give high values
Method in brief: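 Test agents were screened against the mec2-1 yeast strain, with defined DNA repair or cell cycle alteration. Growth was scored as inhibition against vehicle-only controls.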

[3] = NCI Yeast Anticancer Drug Screen. Data for the sgs1 mgt1 strain (AID 161);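 also: 0% = growth of cultures given vehicle only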; details: S. cerevisiae sgs1 mgt1 strain, at 50.0 µM, hits give high values
Method in brief: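 Test agents were incubated with a DNA-repair-mutant yeast strain. Growth was then read and compared against vehicle-treated controls.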

[4] = NCI Yeast Anticancer Drug Screen. Data for the cln2 rad14 strain (AID 165);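 also: 0% = growth equal to vehicle treated cultures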; details: S. cerevisiae cln2 rad14 strain, at 50.0 µM, hits give high values
Method in brief: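 Growth of compound-exposed yeast (cln2 rad14 genotype) measured and expressed as inhibition relative to vehicle.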

[5] = NCI Yeast Anticancer Drug Screen. Data for the bub3 strain (AID 167); details: S. cerevisiae bub3 mutant strain, at 50.0 µM, hits give high values
Method in brief: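 Growth of a checkpoint-deficient yeast mutant is measured after compound exposure. Values represent inhibition relative to vehicle.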

[6] = NCI Yeast Anticancer Drug Screen. Data for the mlh1 rad18 strain (AID 175); details: S. cerevisiae mlh1 rad18 strain growth inhibition; at 50.0 µM; hits give high values
Method in brief: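 In this whole-cell yeast screen, a strain with altered DNA damage repair is challenged with compound, and its growth is measured against matched vehicle-treated controls.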

Measured: growth inhibition

Cc1c(Cl)cccc1NC(=O)Nc1ccccc1F
inactive: [1] 14.2% | [2] 7.65% | [3] 15.2% | [4] 19.2% | [5] 28.4% | [6] 17.4%

COC(=O)C1C(C(=O)OC)C2(C)C(=O)C1(C)C(c1ccccc1)=C2c1ccccc1 (stereo not given)
inactive: [1] -0.7% | [2] 2.55% | [3] -5.4% | [4] -12.3% | [5] 1.15% | [6] 5.15%

Cc1[nH]c2ccccc2c1C(c1ccccc1O)c1c(C)[nH]c2ccccc12
inactive: [1] 20.6% | [2] 23.4% | [3] 14.2% | [4] 18.6% | [5] 13.2% | [6] 33.4%

Fc1ccc(-c2nc3ccccc3[nH]2)cc1
inactive: [1] -9.6% | [2] 23.9% | [3] -1.2% | [4] -8.4% | [5] -4.4% | [6] -7.05%

Cc1c(C)c(C(Cl)(Cl)Cl)c(C)c(C)c1Br
inactive: [1] -0.7% | [2] 4.8% | [3] -0.75% | [4] 8.15% | [5] 3.6% | [6] -7.3%

O=C1NC(=O)N2CC(CI)OC2C1c1ccccc1 (stereo not given)
inactive: [1] 0.25% | [2] 12.8% | [3] 10.2% | [4] 6.55% | [5] -6.6% | [6] 11.4%

CCCOP(=O)(CCCP(=O)(OCCC)OCCC)OCCC
inactive: [1] -8.4% | [2] -9.6% | [3] 0.5% | [4] -25.6% | [5] 6.2% | [6] -12.5%

CC(C)CNC(=O)O
inactive: [1] 5.15% | [2] -7.1% | [3] -7.5% | [4] -6.15% | [5] -10.8% | [6] -4.75%

CCOC12CC(OC(=O)N1)C(C)C1OC1(C)C(OC(=O)C(C)N(C)C(C)=O)CC(=O)N(C)c1cc(cc(OC)c1Cl)C/C(C)=C/C=CC2OC (stereo not given)
inactive: [1] -21.1% | [2] -29.6% | [3] -30.9% | [4] -0.4% | [5] -20.4% | [6] -5.25%

CC(=O)CCC(CC(=O)O)C(C)C (stereo not given)
inactive: [1] 12% | [2] 0.05% | [3] 14.9% | [4] -9% | [5] 4.8% | [6] 24.1%

COc1ccc(CN2C(=O)C(=O)N(C)C2=O)c2ccccc12
inactive: [1] 36.9% | [2] 4.65% | [3] 13.8% | [4] 18.1% | [5] 18.5% | [6] 23.6%

CCCCC(CC)CC#N (stereo not given)
inactive: [1] 6.15% | [2] -20.1% | [3] 21.1% | [4] 6.05% | [5] -4.35% | [6] 10.7%

COc1cc2nc3n(c(=O)c2cc1OC)CCCCC3
inactive: [1] 10.4% | [2] 14.6% | [3] 3.75% | [4] -13.2% | [5] 28% | [6] -19.8%

Clc1ccccc1CSc1cnnc(Cl)c1SCc1ccccc1Cl
inactive: [1] 28.6% | [2] 12.2% | [3] 31.6% | [4] 39.6% | [5] 5.2% | [6] 21.9%

CN(C)C=Nc1ccc(F)cc1
inactive: [1] -16.1% | [2] -5.6% | [3] -11.4% | [4] -20.1% | [5] -1.8% | [6] -2.1%

CC(=O)NC(c1ccc(F)cc1)(c1ccc(F)cc1)C(F)(F)F
inactive: [1] 40.4% | [2] 11.1% | [3] 42.2% | [4] 35.6% | [5] 43% | [6] 40.9%

CCC1=CC(C=O)N(C(C)=O)c2ccccc21 (stereo not given)
inactive: [1] -2.85% | [2] 7.8% | [3] 7.2% | [4] 2.1% | [5] 1.95% | [6] -2.5%

COC(=O)C1C(c2ccccc2)C1(C#N)C#N (stereo not given)
inactive: [1] -42.5% | [2] 2.55% | [3] -1% | [4] -25.6% | [5] -5.55% | [6] 3.3%

CC1(C)N=C(C(N)=O)c2ncn(CCCO)c2N1
inactive: [1] -13.5% | [2] -12.6% | [3] -48.4% | [4] 23.2% | [5] -0.35% | [6] -6.8%

CC(C)N(CCSC(=O)N1c2ccccc2Sc2cccnc21)C(C)C
inactive: [1] -2% | [2] 0.8% | [3] -18.9% | [4] -12.3% | [5] 1.45% | [6] 1.6%

CCN(Cc1cccc(S(=O)(=O)O)c1)c1ccc(C(=C2C=CC(=[N+](C)C)C=C2)c2ccc(N(C)C)cc2)c(S(=O)(=O)O)c1
inactive: [1] 8.35% | [2] 54.8% | [3] 28.1% | [4] -8.55% | [5] 11.9% | [6] 26.4%

COC(=O)C(=O)c1cc(C)n(C)c(=O)c1CN1C(=O)c2ccccc2C1=O
inactive: [1] -14.2% | [2] 14.8% | [3] 13.8% | [4] -18.9% | [5] -11.8% | [6] -12.8%

Cc1cc(C)c2c(c1)C(=O)c1ccccc1C2=O
inactive: [1] 42.6% | [2] 47.1% | [3] 47.4% | [4] 38% | [5] 30.9% | [6] 58.8%

O=C(O)C(O)(O)C(O)(O)C(=O)O
inactive: [1] 6.35% | [2] -22.6% | [3] -4% | [4] 4.85% | [5] -5.85% | [6] -10.4%

NC(=O)N/N=C(/c1nc2ccc([N+](=O)[O-])cc2[nH]c1=O)C(O)c1ccco1 (stereo not given)
inactive: [1] 5.35% | [2] -9.65% | [3] -11.1% | [4] 19.8% | [5] -19% | [6] 3.5%

CCCn1cnc2c(SCC(=O)O)nc(N)nc21
inactive: [1] -33.3% | [2] -18.9% | [3] -24.4% | [4] -26.1% | [5] -22.1% | [6] -8.9%

COC1/C=C/OC2(C)Oc3c(C)c(OC(C)=O)c4c(c3C2=O)C(=O)C=C(NC(=O)/C(C)=C\C=C\C(C)C(OC(C)=O)C(C)C(O)C(C)C(OC(C)=O)C1C)C4=O (stereo not given)
inactive: [1] 13.6% | [2] 20.7% | [3] 26.1% | [4] 21.6% | [5] 9.45% | [6] 42.9%

CCC(=O)OCC1OC(Oc2ccc(N=Nc3ccccc3)cc2)C(OC(=O)CC)C(OC(=O)CC)C1OC(=O)CC (stereo not given)
inactive: [1] 18.9% | [2] 3.4% | [3] 34% | [4] 1.35% | [5] 12.9% | [6] 28.2%

O=C(/C=C(\Cl)c1ccc2c(c1)OCO2)OC/C=C\c1ccc2c(c1)OCO2
inactive: [1] 30.9% | [2] 9.55% | [3] 25.1% | [4] 20.3% | [5] -7.4% | [6] 19.2%

CC1=CC(=C2C=CC(=O)C=C2)C=C(C)N1C
inactive: [1] 5.6% | [2] -5.55% | [3] -8.05% | [4] -4.5% | [5] 2.4% | [6] -3.65%

C=CC(C)(O)/C=C/C=C(\C)C(CC1OC1(C)C)OC(=O)/C(C)=C\C (stereo not given)
inactive: [1] -10.8% | [2] -16.9% | [3] 3.55% | [4] 10.3% | [5] -19.6% | [6] -64.1%

CCCc1c(C(=O)OCC)[nH]c(-c2ccc(-c3[nH]c(C(=O)OCC)c(CCC)c3C(=O)OCC)s2)c1C(=O)OCC
inactive: [1] -11.8% | [2] -11.3% | [3] -21.6% | [4] 3% | [5] -12.6% | [6] -16.1%

COc1cc([N+](=O)[O-])ccc1NC(=O)Nc1ccc(Cl)cc1[N+](=O)[O-]
inactive: [1] -4.8% | [2] 28.1% | [3] 24.6% | [4] -12.6% | [5] 29.4% | [6] 27.1%

CCOC(=O)C(=CNc1ccc2c(c1)OCO2)C(=O)OCC
inactive: [1] 4.95% | [2] -11.2% | [3] 28.2% | [4] 4.65% | [5] 49.4% | [6] 14.8%

CC(=O)c1cccc(NCn2nnc3ccccc32)c1
inactive: [1] -47.5% | [2] -8.65% | [3] -62.3% | [4] -4.25% | [5] -45.4% | [6] -34.5%

COc1cccc(CC(=O)O)c1OC
inactive: [1] 22.9% | [2] -4.75% | [3] -12% | [4] 1.8% | [5] -3.5% | [6] 12.6%

N#C/C(=C\c1ccccc1)c1cccc(Cl)c1
inactive: [1] -32.2% | [2] -5.8% | [3] -13.3% | [4] -97.1% | [5] 13.8% | [6] -12.7%

NC(=O)C1CCCNC1 (stereo not given)
inactive: [1] -6.6% | [2] -6.65% | [3] -10.4% | [4] -13.6% | [5] 15.6% | [6] 6.85%

O=C(CCCCCCC(=O)ON1C(=O)CCC1=O)ON1C(=O)CCC1=O
inactive: [1] -16.9% | [2] -3.55% | [3] -16.8% | [4] 13.8% | [5] -24.4% | [6] -4.1%

Cc1cc(C)c(CN(C)C)c(CC(O)c2ccccc2)c1 (stereo not given)
inactive: [1] 10.8% | [2] -5.95% | [3] 7.4% | [4] -15% | [5] 3.45% | [6] -1.95%
